Measured values as given in PubChem BioAssay AID1159580 (chemical genetic matrix, 2015).
Out of some 5,500 compounds screened, about 2,000 (36%) were called active. About 18% were inconclusive and are not listed. Some of the results follow. Values without a mark were called inactive. Rule as the data show it: active = normalized growth mostly below about 0.91 (no sharp cut-off); inconclusive = no clear call, values can overlap the other calls; inactive = mostly above about 0.92.

Assay: chemical genetic growth profiling, strain panel (AID 1159580);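 also: tested at 20 µM; growth read once vehicle control cultures reached saturation at 30 °C; 1 = growth at the plate median or of vehicle wells; lower values mean less growth of the strain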
Conditions: S. cerevisiae deletion strains, growth OD

SMILES: CC1C/C=C/C=C/C=C/C=C/C(O[C@@H]2O[C@H](C)[C@@H](O)[C@H](N)[C@@H]2O)CC2OC(O)(CC(O)CC3OC3/C=C/C(=O)O1)CC(O)C2C(=O)O (stereo not given in full)
- normalized growth (locus YAL021C, strain ccr4, stronger effect = lower value): 1.02
- normalized growth (locus YAL026C, strain drs2, stronger effect = lower value): 0.94
- normalized growth (locus YAL030W, strain snc1, stronger effect = lower value): 1
- normalized growth (locus YBL061C, strain skt5, stronger effect = lower value): 1
- normalized growth (locus YBR009C, strain hhf1, stronger effect = lower value): 0.981
- normalized growth (locus YBR023C, strain chs3, stronger effect = lower value): 0.992
- normalized growth (locus YBR171W, strain sec66, stronger effect = lower value): 0.142 (active)
- normalized growth (locus YBR231C, strain swc5, stronger effect = lower value): 0.981
- normalized growth (locus YBR279W, strain paf1, stronger effect = lower value): 1
- normalized growth (locus YCL011C, strain gbp2, stronger effect = lower value): 0.989
- normalized growth (locus YCL016C, strain dcc1, stronger effect = lower value): 0.993
- normalized growth (locus YCL061C, strain MRC1, stronger effect = lower value): 0.802 (active)
- normalized growth (locus YCL069W, strain vba3, stronger effect = lower value): 1.01
- normalized growth (locus YCR088W, strain abp1, stronger effect = lower value): 0.126 (active)
- normalized growth (locus YDL005C, strain med2, stronger effect = lower value): 0.993
- normalized growth (locus YDL040C, strain nat1, stronger effect = lower value): 0.993
- normalized growth (locus YDR001C, strain nth1, stronger effect = lower value): 1
- normalized growth (locus YDR069C, strain doa4, stronger effect = lower value): 0.983
- normalized growth (locus YDR137W, strain rgp1, stronger effect = lower value): 1.01
- normalized growth (locus YDR159W, strain sac3, stronger effect = lower value): 0.958
- normalized growth (locus YDR195W, strain ref2): 0.945
- normalized growth (locus YDR297W, strain sur2, stronger effect = lower value): 1
- normalized growth (locus YDR334W, strain swr1, stronger effect = lower value): 0.999
- normalized growth (locus YDR335W, strain msn5, stronger effect = lower value): 0.985
- normalized growth (locus YDR392W, strain spt3, stronger effect = lower value): 0.848
- normalized growth (locus YEL003W, strain gim4, stronger effect = lower value): 0.991
- normalized growth (locus YEL037C, strain rad23, stronger effect = lower value): 0.992
- normalized growth (locus YEL061C, strain CIN8 (second series), stronger effect = lower value): 0.984
- normalized growth (locus YER015W, strain faa2, stronger effect = lower value): 0.823 (active)
- normalized growth (locus YER016W, strain bim1, stronger effect = lower value): 0.978
- normalized growth (locus YER111C, strain swi4, stronger effect = lower value): 0.981
- normalized growth (locus YER155C, strain BEM2 (second series), stronger effect = lower value): 0.711 (active)
- normalized growth (locus YFR010W, strain ubp6, stronger effect = lower value): 0.982
- normalized growth (locus YGL167C, strain pmr1, stronger effect = lower value): 0.984
- normalized growth (locus YGL173C, strain kem1, stronger effect = lower value): 0.997
- normalized growth (locus YGL227W, strain vid30, stronger effect = lower value): 0.0655 (active)
- normalized growth (locus YGL240W, strain doc1, stronger effect = lower value): 0.996
- normalized growth (locus YGL253W, strain hxk2, stronger effect = lower value): 0.973
- normalized growth (locus YHR013C, strain ard1, stronger effect = lower value): 0.957
- normalized growth (locus YHR027C, strain rpn1, stronger effect = lower value): 1
- normalized growth (locus YHR030C, strain SLT2, stronger effect = lower value): 0.972
- normalized growth (locus YHR079C, strain IRE1, stronger effect = lower value): 0.975
- normalized growth (locus YHR142W, strain chs7, stronger effect = lower value): 1.02
- normalized growth (locus YJL092W, strain hpr5, stronger effect = lower value): 0.964
- normalized growth (locus YJL095W, strain BCK1 (second series), stronger effect = lower value): 1
- normalized growth (locus YJL095W, strain BCK1, stronger effect = lower value): 1
- normalized growth (locus YJL115W, strain asf1, stronger effect = lower value): 1
- normalized growth (locus YJL129C, strain trk1, stronger effect = lower value): 0.949
- normalized growth (locus YJL154C, strain vps35, stronger effect = lower value): 0.995
- normalized growth (locus YJL164C, strain tpk1, stronger effect = lower value): 1.01
- normalized growth (locus YJL166W, strain qcr8, stronger effect = lower value): 0.992
- normalized growth (locus YJL187C, strain SWE1, stronger effect = lower value): 1
- normalized growth (locus YJR066W, strain TOR1, stronger effect = lower value): 0.943
- normalized growth (locus YKL160W, strain elf1, stronger effect = lower value): 1.04
- normalized growth (locus YKR026C, strain gcn3, stronger effect = lower value): 0.296 (active)
- normalized growth (locus YKR091W, strain srl3, stronger effect = lower value): 0.999
- normalized growth (locus YLL001W, strain dnm1, stronger effect = lower value): 0.982
- normalized growth (locus YLL026W, stronger effect = lower value): 1
- normalized growth (locus YLL041C, strain sdh2, stronger effect = lower value): 0.998
- normalized growth (locus YLR027C, strain aat2, stronger effect = lower value): 1
- normalized growth (locus YLR113W, strain HOG1, stronger effect = lower value): 1.02
- normalized growth (locus YLR221C, strain rsa3, stronger effect = lower value): 1.02
- normalized growth (locus YLR258W, strain gsy2, stronger effect = lower value): 0.977
- normalized growth (locus YLR262C, strain YPT6 (second series), stronger effect = lower value): 1.01
- normalized growth (locus YLR320W, strain mms22, stronger effect = lower value): 1
- normalized growth (locus YLR342W, strain FKS1, stronger effect = lower value): 0.994
- normalized growth (locus YLR357W, strain rsc2, stronger effect = lower value): 0.427 (active)
- normalized growth (locus YLR370C, strain arc18, stronger effect = lower value): 1.02
- normalized growth (locus YLR384C, strain iki3, stronger effect = lower value): 0.994
- normalized growth (locus YML120C, strain ndi1, stronger effect = lower value): 1.01
- normalized growth (locus YMR058W, strain fet3, stronger effect = lower value): 0.921
- normalized growth (locus YMR125W, strain sto1, stronger effect = lower value): 0.0829 (active)
- normalized growth (locus YMR129W, stronger effect = lower value): 0.987
- normalized growth (locus YMR205C, strain PFK2, stronger effect = lower value): 0.985
- normalized growth (locus YMR231W, strain pep5, stronger effect = lower value): 0.997
- normalized growth (locus YNL071W, strain lat1, stronger effect = lower value): 1
- normalized growth (locus YNL183C, strain NPR1, stronger effect = lower value): 0.956
- normalized growth (locus YNL209W, strain ssb2, stronger effect = lower value): 0.999
- normalized growth (locus YNL248C, strain rpa49, stronger effect = lower value): 0.544 (active)
- normalized growth (locus YNL322C, strain KRE1 (second series), stronger effect = lower value): 1
- normalized growth (locus YNR049C, strain mso1, stronger effect = lower value): 0.994
- normalized growth (locus YOR001W, strain rrp6, stronger effect = lower value): 1.01
- normalized growth (locus YOR070C, strain gyp1, stronger effect = lower value): 0.998
- normalized growth (locus YOR080W, strain dia2, stronger effect = lower value): 1
- normalized growth (locus YOR083W, strain WHI5, stronger effect = lower value): 1.03
- normalized growth (locus YOR106W, strain vam3, stronger effect = lower value): 1.03
- normalized growth (locus YOR231W, strain MKK1, stronger effect = lower value): 0.963
- normalized growth (locus YOR265W, strain rbl2, stronger effect = lower value): 0.999
- normalized growth (locus YOR270C, strain vph1, stronger effect = lower value): 0.948
- normalized growth (locus YOR290C, strain snf2, stronger effect = lower value): 0.953
- normalized growth (locus YPL051W, strain arl3, stronger effect = lower value): 1
- normalized growth (locus YPL078C, strain atp4, stronger effect = lower value): 1.02
- normalized growth (locus YPL106C, strain sse1, stronger effect = lower value): 1.01
- normalized growth (locus YPL240C, strain hsp82, stronger effect = lower value): 1
- normalized growth (locus YPL256C, strain CLN2, stronger effect = lower value): 0.991
